Results as given in PubChem BioAssay (NCI).
The panel holds about 83,000 compounds, 20% with a hit somewhere; the sample as a whole holds those more often.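 Values shown are percent growth following 48 h exposure of cells in 96-well plates to a single concentration of compound; below 10 was considered active.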 Unmarked numbers belong to inactive results. Activity calls are given as the source filed them.

Key:
Test in all cases: NCI-60 one-dose screen, 48 h (100 = growth as untreated, 0 = no growth, -100 = all killed)
Conditions in all cases: 10 µM unless noted
DU-145 prostate = system: DU-145 prostate
K-562 leukemia = system: K-562 leukemia
MALME-3M melanoma = system: MALME-3M melanoma
MDA-MB-231 breast = system: MDA-MB-231 breast
RXF 393 renal = system: RXF 393 renal
SF-268 CNS = system: SF-268 CNS
SF-295 CNS = system: SF-295 CNS
SF-539 CNS = system: SF-539 CNS
UACC-257 melanoma = system: UACC-257 melanoma
M14 melanoma = system: M14 melanoma
HCT-15 colon = system: HCT-15 colon
HT29 colon = system: HT29 colon
SNB-75 CNS = system: SNB-75 CNS
SNB-19 CNS = system: SNB-19 CNS
U251 CNS = system: U251 CNS
PC-3 prostate = system: PC-3 prostate
SK-MEL-5 melanoma = system: SK-MEL-5 melanoma
UACC-62 melanoma = system: UACC-62 melanoma
LOX IMVI melanoma = system: LOX IMVI melanoma
SK-MEL-28 melanoma = system: SK-MEL-28 melanoma

Row | Compound | growth (DU-145 prostate) | growth (K-562 leukemia) | growth (MALME-3M melanoma) | growth (MDA-MB-231 breast) | growth (RXF 393 renal) | growth (SF-268 CNS) | growth (SF-295 CNS) | growth (SF-539 CNS) | growth (UACC-257 melanoma) | growth (M14 melanoma) | growth (HCT-15 colon) | growth (HT29 colon) | growth (SNB-75 CNS) | growth (SNB-19 CNS) | growth (U251 CNS) | growth (PC-3 prostate) | growth (SK-MEL-5 melanoma) | growth (UACC-62 melanoma) | growth (LOX IMVI melanoma) | growth (SK-MEL-28 melanoma)
1 | CCCCCCCCCCCC(c1ccccc1)[N+](C)(C)C (stereo not given) | 39.8% | 19% | 5.27% (active) | 21.1% | -61% (active) | 13.2% | 55.1% | 15.8% | 20% | 11.2% | 93.4% | 3.96% (active) | -15.3% (active) | 25.2% | 18.3% | -18.8% (active) | -80.1% (active) | 6.22% (active) | -36.8% (active) | 31.6%
2 | O=C1CCC2=C3C4CCCCC4C(=O)C4CCCC(OC2C1)C34 (stereo not given) | 0.534% (active) | 5.63% (active) | -33% (active) | 28% | -80.8% (active) | 3.25% (active) | 33.4% | 4.64% (active) | 28.8% | 0.565% (active) | 4.39% (active) | 85.6% | 43.1% | 34.1% | 4.33% (active) | 46.7% | -77.9% (active) | 50.3% | 1.47% (active) | 52%
3 | CCN1CCN(c2nc(C)cc(NCc3cc(Nc4ccnc5cc(Cl)ccc45)ccc3F)n2)CC1 | 38% | -38.3% (active) | -69% (active) | -31.1% (active) | -10.8% (active) | 16.6% | -55% (active) | -81% (active) | -57.7% (active) | -83.7% (active) | -24.2% (active) | -12.6% (active) | -34.7% (active) | 34.7% | -27.2% (active) | 19.5% | -96.4% (active) | -49.8% (active) | -81.5% (active) | -80.3% (active)
4 | C[C@H]1[C@H]2[C@H]3CC[C@@H]4[C@@]5(C)C/C(=C/c6ccco6)C(=O)C(C)(C)[C@@H]5CC[C@@]4(C)[C@]3(C)CC[C@]23CO[C@]1(C)[C@@H](C(=O)/C=C\c1ccco1)C3 | 111% | 93.4% | 23.5% | 94.9% | 98.4% | 97.3% | 107% | 93.8% | 31.5% | 60.5% | 112% | 105% | 88.2% | 91.8% | 83.4% | 79.7% | 55.7% | 26% | 93.6% | 43.9%
5 | COc1ccc2c(c1)CCCN2c1c2ccccc2nc2ccccc12 | 5.71% (active) | 9.39% (active) | 55.3% | 6.06% (active) | 27.1% | 33.7% | 8.45% (active) | -26.4% (active) | 71.2% | 3.64% (active) | 12.5% | 8.43% (active) | 0.187% (active) | 34.6% | 14.1% | 15.9% | 2.04% (active) | 5.34% (active) | 12.2% | 47%
6 | COc1ccc(-c2csc(C3=C(O)CN(CCCN4CCCC4=O)C3=N)n2)cc1OC | 103% | 88.9% | 129% | 79.6% | 78.3% | 121% | 92% | 90.1% | 97.2% | 122% | 94% | 114% | 106% | 93.8% | 99% | 83.5% | 89.2% | 103% | 93.5% | 124%
7 | COc1nc(N(C)O)nc(N(C)O)n1 | 23.5% | 20.3% | 58.6% | 49.1% | 58.5% | 30.9% | 60.6% | 20.1% | 39.6% | 15% | 23.9% | 46.3% | 74.5% | 31.8% | 27.2% | 42.9% | 13.1% | 11.5% | 14.8% | 53.2%
8 | Cc1nc2ccccc2c(/C=C/c2ccc(Cl)cc2)c1C(=O)/C=C/c1ccc(F)cc1 | -8.13% (active) | 5.45% (active) | -6.33% (active) | 1.67% (active) | -48.9% (active) | 48.6% | 12.3% | -61.2% (active) | 15% | 5.81% (active) | -15.4% (active) | 5.82% (active) | 51.7% | -26% (active) | -76.8% (active) | 20.4% | 8.11% (active) | 0.679% (active) | -90.3% (active) | -27.7% (active)
